# In the supplement of paper PMC11537057:
# Where a name gives a salt, the structure may show the parent alone. In all, about 1,700 compounds went through this assay and about 15 (0.9%) showed activity.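 The calls were made as follows: active = infection cut by 80% or more with cell growth above 90% in both runs; inactive = the rest.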 This excerpt belongs to a sample that is enriched for actives.
# System: HSV-1 strain 17 YFP-ICP4 in A549
# Test: HSV-1 infection relative to DMSO (ICP4-YFP per H2B-RFP signal); higher = more viral infection (less antiviral activity), active = hit call of the paper
# Details: 10 µM; 48 h; MOI: 0.1
# Description: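 Selleck FDA-approved library (L1300) screened in duplicate at 10 µM on A549 H2B-mRuby cells in 384-well plates, infected with HSV-1 strain 17 YFP-ICP4 at MOI 0.1 one hour before drug addition. Imaged after 2 days at 37°C. Cell growth (H2B-RFP) and infection (ICP4-YFP) are expressed as % of DMSO-treated wells. Hits: growth >90% and infection <20% of DMSO.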
row,SMILES,HSV-1 infection
1,CCC(=O)O[C@]1(C(=O)CCl)[C@@H](C)C[C@H]2[C@@H]3C[C@H](F)C4=CC(=O)C=C[C@]4(C)[C@@]3(F)[C@@H](O)C[C@@]21C [Halobetasol Propionate],60.2% (inactive)
2,CCc1ccc(Cc2ccc3c(c2)[C@]2(OC3)O[C@H](CO)[C@@H](O)[C@H](O)[C@H]2O)cc1 [Tofogliflozin(CSG 452)],92.2% (inactive)
3,CC[C@H](C)[C@H](N)C(=O)O [isoleucine],114% (inactive)
4,Cc1c(C(=O)NN2CCCCC2)nn(-c2ccc(Cl)cc2Cl)c1-c1ccc(Cl)cc1 [Rimonabant],94.5% (inactive)
5,CC(C)c1nc(CN(C)C(=O)N[C@@H](CCN2CCOCC2)C(=O)N[C@H](CC[C@H](Cc2ccccc2)NC(=O)OCc2cncs2)Cc2ccccc2)cs1 [Cobicistat (GS-9350)],86.4% (inactive)
6,CCN(c1cc(-c2ccc(CN3CCOCC3)cc2)cc(C(=O)NCc2c(C)cc(C)[nH]c2=O)c1C)C1CCOCC1 [Tazemetostat (EPZ-6438)],106% (inactive)
7,Nc1cc(N2CCCCC2)nc(N)[n+]1OS(=O)(=O)[O-] [Minoxidil sulphate],97.8% (inactive)
8,N[C@@H](CCC(=O)O)C(=O)[O-].[Na+] [L-Glutamic acid monosodium salt],84.3% (inactive)
9,Cc1ccc(C(C)C)c(O)c1 [Thymol],95.3% (inactive)
10,CCC(=O)O[C@@H]1CC(=O)O[C@H](C)C/C=C/C=C/[C@H](O)[C@H](C)C[C@H](CC=O)[C@H](O[C@@H]2O[C@H](C)[C@@H](O[C@H]3C[C@@](C)(O)[C@@H](OC(=O)CC)[C@H](C)O3)[C@H](N(C)C)[C@H]2O)[C@H]1OC [Midecamycin],96.5% (inactive)
11,CN(N=O)C(=O)NC1C(O)OC(CO)C(O)C1O (stereo not given) [Streptozotocin (STZ)],73.6% (inactive)
12,O=C(O)CSc1nnc(Br)n1-c1ccc(C2CC2)c2ccccc12 [Lesinurad],87.1% (inactive)
13,CCCCCOc1ccc(-c2cc(-c3ccc(C(=O)N[C@H]4C[C@@H](O)[C@@H](O)NC(=O)[C@@H]5[C@@H](O)[C@@H](C)CN5C(=O)[C@H]([C@H](O)CC(N)=O)NC(=O)[C@H]([C@H](O)[C@@H](O)c5ccc(O)c(OS(=O)(=O)O)c5)NC(=O)[C@@H]5C[C@@H](O)CN5C(=O)[C@H]([C@@H](C)O)NC4=O)cc3)no2)cc1 [Micafungin Sodium],105% (inactive)
14,CCc1c(Cl)c(O)c(Cl)c(O)c1C(=O)O[C@H]1[C@H](O)[C@H](OC)[C@H](OC/C2=C\C=C\C[C@H](O)/C(C)=C/[C@H](CC)[C@@H](O[C@@H]3OC(C)(C)[C@@H](OC(=O)C(C)C)[C@H](O)[C@@H]3O)/C(C)=C/C(C)=C/C[C@@H]([C@@H](C)O)OC2=O)O[C@@H]1C [Fidaxomicin],126% (inactive)
15,CC(=C(CCOC(=O)C(C)C)SSC(CCOC(=O)C(C)C)=C(C)N(C=O)Cc1cnc(C)nc1N)N(C=O)Cc1cnc(C)nc1N (stereo in doubt) [Sulbutiamine],92.2% (inactive)
16,C[N+](C)(C)CC(O)CC(=O)[O-] (racemic) [DL-Carnitine HCl],94.4% (inactive)
17,Nc1ccc(S(=O)(=O)Nc2cncc(Cl)n2)cc1 [Sulfalozine sodium],105% (inactive)
18,C=C[C@]1(C)C[C@@H](OC(=O)CS[C@@H]2C[C@H]3CC[C@@H](C2)N3C)[C@]2(C)[C@H](C)CC[C@]3(CCC(=O)[C@H]32)[C@@H](C)[C@@H]1O [Retapamulin],32.7% (inactive)
19,COc1cccc(-c2c(C)n(Cc3c(F)cccc3C(F)(F)F)c(=O)n(C[C@H](NCCCC(=O)O)c3ccccc3)c2=O)c1F [Elagolix Sodium],109% (inactive)
20,OC(c1ccccc1)(c1ccccc1)C12CC[N+](CCOCc3ccccc3)(CC1)CC2 [Umeclidinium bromide],100% (inactive)
21,CC1CNc2c(cccc2S(=O)(=O)N[C@@H](CCCNC(=N)N)C(=O)N2CC[C@@H](C)C[C@@H]2C(=O)O)C1 (stereo not given in full) [Argatroban Monohydrate],97.4% (inactive)
22,CC1CNc2c(cccc2S(=O)(=O)N[C@@H](CCCNC(=N)N)C(=O)N2CC[C@@H](C)C[C@@H]2C(=O)O)C1 (stereo not given in full) [Argatroban],99.1% (inactive)
23,Cc1c(O)cccc1C(=O)N[C@@H](CSc1ccccc1)[C@H](O)CN1C[C@H]2CCCC[C@H]2C[C@H]1C(=O)NC(C)(C)C [Nelfinavir Mesylate],9.57% (active)
24,Cc1c(C(C)C)c(=O)n(-c2ccccc2)n1C [Propyphenazone (4-Isopropylantipyrine)],98.5% (inactive)
25,CCCCCCC(=O)O[C@H]1CC[C@H]2[C@@H]3CCC4=CC(=O)CC[C@]4(C)[C@H]3CC[C@]12C [Testosterone Enanthate],66.7% (inactive)

row,SMILES,HSV-1 infection
1,C=C[C@@H]1C[C@]1(NC(=O)[C@@H]1C[C@@H]2CN1C(=O)[C@H](C(C)(C)C)NC(=O)O[C@@H]1C[C@H]1CCCCCc1nc3ccc(OC)cc3nc1O2)C(=O)NS(=O)(=O)C1CC1 [Grazoprevir],119% (inactive)
2,CCCCCCCCCCCCC[N+](C)(C)Cc1ccccc1 [Benzalkonium chloride],65.3% (inactive)
3,NC(=O)[C@@H](CCC(F)(F)F)N(Cc1ccc(-c2ncon2)cc1F)S(=O)(=O)c1ccc(Cl)cc1,95.4% (inactive)
4,CCNC(=O)[C@@H]1CCCN1C(=O)[C@H](CCCN=C(N)N)NC(=O)[C@H](CC(C)C)NC(=O)[C@@H](C)NC(=O)[C@H](Cc1ccc(O)cc1)NC(=O)[C@H](CO)NC(=O)[C@H](Cc1c[nH]c2ccccc12)NC(=O)[C@H](Cc1cnc[nH]1)NC(=O)[C@@H]1CCC(=O)N1 [Alarelin Acetate],90.9% (inactive)
5,CC1=C(C(=O)OC(C)C)C(c2cccc([N+](=O)[O-])c2)C(C(=O)OC2CN(C(c3ccccc3)c3ccccc3)C2)=C(N)N1 (stereo not given) [Azelnidipine],121% (inactive)
6,O=C1/C(=C2\Nc3ccc(S(=O)(=O)O)cc3C2=O)Nc2ccc(S(=O)(=O)O)cc21 [Indigo carmine],101% (inactive)
7,C[C@@H](O)[C@H]1C(=O)N2C(C(=O)O)=C(S[C@@H]3CN[C@H](C(=O)Nc4cccc(C(=O)O)c4)C3)[C@H](C)[C@H]12 [Ertapenem sodium],109% (inactive)
8,CCC[C@@H]1C[C@@H](C(=O)N[C@@H]([C@H]2O[C@H](SC)[C@H](O)[C@@H](O)[C@H]2O)[C@H](C)Cl)N(C)C1 [Clindamycin HCl],87.2% (inactive)
9,CCC[C@@H]1C[C@@H](C(=O)N[C@@H]([C@H]2O[C@H](SC)[C@H](O)[C@@H](O)[C@H]2O)[C@@H](C)O)N(C)C1 [Lincomycin HCl],15.9% (active)
10,CCC[C@@H]1C[C@@H](C(=O)N[C@@H]([C@H]2O[C@H](SC)[C@H](OP(=O)(O)O)[C@@H](O)[C@H]2O)[C@H](C)Cl)N(C)C1 [Clindamycin Phosphate],125% (inactive)
11,CCC[C@@H]1C[C@@H](C(=O)N[C@@H]([C@H]2O[C@H](SC)[C@H](O)[C@@H](O)[C@H]2O)[C@H](C)Cl)N(C)C1 [Clindamycin],83.9% (inactive)
12,CCC[C@@H]1C[C@@H](C(=O)N[C@@H]([C@H]2O[C@H](SC)[C@H](O)[C@@H](O)[C@H]2O)[C@@H](C)O)N(C)C1 [Lincomycin Hydrochloride Monohydrate],86.4% (inactive)
13,CC(C)C(Br)C(=O)NC(N)=O (stereo not given) [Bromisoval],117% (inactive)
14,N#Cc1ccc(Oc2ccc3c(c2)COB3O)cc1 [Crisaborole (AN2728)],95.1% (inactive)
15,CNC(C)Cc1ccccc1OC (stereo not given) [Methoxyphenamine Hydrochloride],110% (inactive)
16,Nc1nc(CC(=O)Nc2ccc(CCNC[C@H](O)c3ccccc3)cc2)cs1 [Mirabegron],104% (inactive)
17,O=C(O)CCn1c2c(c3ccccc31)C[C@H](NS(=O)(=O)c1ccc(F)cc1)CC2 [Ramatroban],96.2% (inactive)
18,O=C(NC[C@H](O)CO)c1ccncc1Nc1ccc(I)cc1F,34.8% (inactive)
19,CC[C@H](C)[C@@H]1NC(=O)[C@H](Cc2ccc(O)cc2)NC(=O)[C@@H](N)CSSC[C@@H](C(=O)N2CCC[C@H]2C(=O)N[C@@H](CC(C)C)C(=O)NCC(N)=O)NC(=O)[C@H](CC(N)=O)NC(=O)[C@H](CCC(N)=O)NC1=O [Oxytocin (Syntocinon)],82.7% (inactive)
20,CCS(=O)(=O)N1CCN(c2ccc(Nc3ncc(C(N)=O)c(NC4CC4)n3)cc2)CC1,25.3% (inactive)
21,CC(C)C[C@H](NC(=O)CNC(=O)[C@H](Cc1ccc(O)cc1)NC(=O)[C@H](CO)NC(=O)[C@H](Cc1c[nH]c2ccccc12)NC(=O)[C@H](Cc1cnc[nH]1)NC(=O)[C@@H]1CCC(=O)N1)C(=O)N[C@@H](CCCNC(=N)N)C(=O)N1CCC[C@H]1C(=O)NCC(N)=O [Gonadorelin Acetate],117% (inactive)
22,NCC(=O)O [Glycine],95.8% (inactive)
23,CCCN(CCc1cccs1)[C@H]1CCc2c(O)cccc2C1 [Rotigotine],27.9% (inactive)
24,CCCCCCCN(CC)CCCC(O)c1ccc(NS(C)(=O)=O)cc1 (stereo not given) [Ibutilide Fumarate],84.3% (inactive)
25,O.O.O.O=C([O-])C1[O][Sb]2[O]C(=O)C([O]2)C(C(=O)[O-])[O][Sb]2[O]C(=O)C1[O]2.[K+].[K+] (stereo not given) [Antimonyl potassium tartrate trihydrate],80.2% (inactive)
